Assay [1] in a line: Immunotoxin (HA22) sensitization/mitigation study. Vehicle arm (PBS) (AID 1159510).
Assay [2] can be described thus: Immunotoxin (SS1P) sensitization/mitigation study. Vehicle arm (DMEM) (AID 1159513).

The source made the active and inactive calls. No rule for the calls is given here.
Potency is read from the fitted curve at half-maximal effect.

On to `CC(C)C(=O)Nc1ncc(-c2cc(C(F)F)nn2-c2c(Cl)cccc2Cl)s1`, for which the Potency in assay [1] was 11.8 µM (active); in assay [2] it was 18.7 µM (active).

Regarding `Cn1cc(-c2[nH]c3cc(NC(=O)[C@H](N)C4CCCCC4)cc4c3c2C=NNC4=O)cn1`, the Potency in assay [1] was 0.59 µM (active); in assay [2], 1.87 µM (active).

In the case of `CC(C)(N)C(=O)N[C@H](COCc1ccccc1)C(=O)N1CCC2(CC1)CN(S(C)(=O)=O)c1ccccc12`, the Potency in assay [1] is 18.7 µM (active); in assay [2], 8.33 µM (active).

As for `CCOc1cc(C=C2C(=O)N(c3ccccc3)N=C2C)cc(Cl)c1OCC(=O)OC`, in assay [1], the Potency was 18.7 µM (active). Besides, in assay [2], the Potency entry was “inactive”.

As to `CN1CCN(c2ccc3nc(-c4c(N)c5c(F)cccc5[nH]c4=O)[nH]c3c2)CC1`, the figures for the Potency in assay [1] and in assay [2] were 1.66 µM (active) and 18.7 µM (active), respectively.

As for `CCCCCCCCCCCCCC(=O)N[C@H](CO)[C@H](O)c1ccc([N+](=O)[O-])cc1`, the Potency is 16.6 µM (active) in assay [1] and 23.5 µM (active) in assay [2].

In the case of `C[C@H](NC(=O)Cc1cc(F)cc(F)c1)C(=O)N[C@@H]1C(=O)N(C)c2ccccc2-c2ccccc21`, the Potency result in assay [1] and in assay [2] was “inactive” in each case.

Consider `COc1ccc(OC)c(-c2nnc3ccc(-c4ccc(OC)c(O[C@@H]5CCOC5)c4)nn23)c1`, for which the Potency in assay [1] and in assay [2] was 8.33 µM (active) throughout.

For the origin of these results see PubChem BioAssay (NCATS).
